According to PubChem BioAssay AID489039 (National Center for Advancing Translational Sciences (NCATS), 2010):
Where “and” joins values, the source holds several entries; their conditions need not be identical. Equal values may be shown once. Records with an inconclusive call do not appear. Calls of active or inactive are those of the source. Calls come from the whole dose curve; as a rule, active = well fitted inhibition curve with a large enough effect; inconclusive = small, poorly fitted or top-dose-only effect, or effect the other way; inactive = no such curve, though single readings can be large or run the other way.

The molecules below were run against Nuclear receptor ROR-alpha (Homo sapiens) (UniProt P35398) (assay: ROR alpha selectivity assay for inhibitors of ROR gamma transcriptional activity). Details: Drosophila S2 Gal4-RORalpha UAS-luciferase, 20 h; series mostly up to 92.2 µM; activity change, negative = inhibition: at the top concentration.
Source text: NIH Molecular Libraries Probe Production Network [MLPCN] NIH Chemical Genomics Center [NCGC] MLPCN Grant: R03 DA026211-01 Assay Provider: Dan Littman, New York University Assay Overview: The retinoic acid-related orphan receptor (ROR) gamma is a transcription factor that has a central role in the differentiation of Th17 cells, a subset of T helper cells that secrete the inflammatory cytokines IL-17A, IL-17F, and IL-22. Th17 cells have been implicated in graft versus host disease, autoimmune disease and asthma. RORgamma is induced in naive T helper cells in the presence of TGF-beta combined with IL-6, IL-21, or IL-23, and thereafter directs the expression of the Th17 lineage cytokines. To identify nonselective inhibitors, a Drosophila Schneider cell line was stably transfected with two vectors: a gene expressing a fusion of the Gal4 DNA binding domain and the transactivation domain of the ROR alpha, under the control of the metallothionine promoter and a Photinus luciferase reporter regulated by the Gal4 binding site enhancer, UAS. […] Small molecule inhibitors that inhibit RORgamma and RORalpha, or components common to both, will be active in both assays and thus scored as nonselective.
Assay Protocol Summary: For screening, 600 cells in 4 uL/well were dispensed into white solid 1536-well plates (Grenier) using a solenoid-based dispenser. Following transfer of 23 nL compound or DMSO vehicle by a pin tool, the plates were incubated 1 hr at ambient temperature, and 1 uL/well copper sulfate (700 uM final concentration) was added. The plates were centrifuged 15 s at 1000 RPM and incubated 20 hr at ambient temperature. After addition of 1.5 uL Photinus luciferase detection reagent, the plates were incubated 10 min at ambient temperature and then read by an ViewLux (Perkin Elmer) to detect luminescence.

Potency, active:
COCC1CCCCN1C(=O)c1cc(COc2ccc3ncccc3c2)on1 (stereo not given) 14.4 µM
O=C(CCCN1C(=O)/C(=C/c2ccccc2Cl)SC1=S)Nc1cccnc1 1.82 µM
Cc1cc(C)n(-c2nc(SCC(=O)O)c3c4c(sc3n2)CCCC4)n1 18.2 µM
COc1ccc2nc(NNC(=O)COc3ccccc3)sc2c1 6.45 µM
CCOC(=O)Cn1c(CN2CCc3ccccc3C2)nc2c1c(=O)n(C)c(=O)n2C 16.2 µM
CC(C)(C)c1ccc([S+](=O)([O-])Nc2ccccc2C(O)(C(F)(F)F)C(F)(F)F)cc1 18.2 µM
CCOc1cccc(-c2cc(-c3n[nH]c(=S)n3CC)c3ccccc3n2)c1 7.24 µM and 18.2 µM
O=C(/C=C/c1ccc(S(=O)(=O)N2CCOCC2)cc1)NC(=S)Nc1ccc(N2CCOCC2)cc1 14.4 µM
CC(C)(C)c1ccc(-c2noc(CCC(=O)Nc3cccnc3)n2)cc1 0.0457 µM
COc1cc(OC)c(C(CC(=O)N2CCCC(C)C2)c2ccc3c(c2)OCO3)c(OCc2ccccc2)c1 (stereo not given) 20.4 µM
Cc1ccc(C)c(/C=N/n2cc(-c3ccccc3)[nH]c2=S)c1 0.911 µM
O=C(NC(=S)Nc1nc(-c2ccccc2)cs1)c1cccnc1 32.3 µM
O=S(=O)(c1ccc(NC(=S)N/N=C/c2ccc(Oc3ccccc3)cc2)cc1)N1CCOCC1 2.57 µM
CC(C)(C)c1ccc(S(=O)(=O)Nc2ccc(C(O)(C(F)(F)F)C(F)(F)F)cc2)cc1 18.2 µM
O=C(CCCOc1ccccc1)Nc1nc2ccccc2[nH]1 14.4 µM
Cc1cc(C)c2sc(NC(=O)c3ccc(N4C(=O)CCC4=O)cc3)nc2c1 0.407 µM
Cc1ccc(OCCCC(=O)Nc2nc3ccccc3[nH]2)cc1 8.12 µM
CCNC(=O)CCc1nc(-c2ccc(C(C)(C)C)cc2)no1 0.162 µM
CCOc1ncccc1C(=O)OCC(=O)Nc1ccc(-c2nc3ccc(C)cc3s2)cc1 7.24 µM
COc1cc(OC)c(C(c2ccccc2)C(C)(C)C(=O)N2CC(C)CC(C)C2)c(OC)c1 (stereo not given) 16.2 µM
COC(=O)Cn1c(CN2CCc3ccccc3C2)nc2c1c(=O)n(C)c(=O)n2C 18.2 µM

Activity change, negative = inhibition, inactive:
COc1cc(O)c(C(CC(=O)N2CCCC(C)C2)c2ccc(-c3ccccc3)cc2)c(OC)c1 (stereo not given) -20.9%
COc1cc(O)c(C(CC(=O)N2CCCC(C)C2)c2ccc3ccccc3c2)c(OC)c1 (stereo not given) -28%
COc1ccc(C(CC(=O)N2CCCC(C)C2)c2c(O)cc(OC)cc2OC)cc1 (stereo not given) 3.66%
COc1cc(O)c(C(CC(=O)N2CCCC(C)(C)C2)c2ccc3c(c2)OCO3)c(OC)c1 (stereo not given) -12.2%
COc1cc(O)c(C(CC(=O)N2CCCC(CN3CCCCC3)C2)c2ccc3c(c2)OCO3)c(OC)c1 (stereo not given) -29.6%
COc1cc(O)c(C(CC(=O)Nc2cccc3ccccc23)c2ccc3c(c2)OCO3)c(OC)c1 (stereo not given) -14.7%
COc1cc(O)c(C(CC(=O)N2CCC(c3ccccc3)CC2)c2ccc3c(c2)OCO3)c(OC)c1 (stereo not given) 2.86%
COc1cc(O)c(C(CC(=O)N2CCCC(C)C2)c2ccccc2)c(OC)c1 (stereo not given) 17.8%
CC1CCCN(C(=O)CC(c2ccccc2)c2ccc(O)cc2)C1 (stereo not given) -19.1%
COc1cc(O)c(C(CC(=O)NC2CCCc3ccccc32)c2ccc3c(c2)OCO3)c(OC)c1 (stereo not given) -3.21%
COc1cc(O)c(C(CC(=O)N2CCCC(C#N)C2)c2ccc3c(c2)OCO3)c(OC)c1 (stereo not given) 18.3%
COc1cc(O)c(C(CC(=O)N2CCCC2)c2ccc3c(c2)OCO3)c(OC)c1 (stereo not given) -18.2%
CC1CCCN(C(=O)CC(c2ccc3c(c2)OCO3)c2ccc(O)cc2O)C1 (stereo not given) 13.4%
COCOc1cc(OC)cc(OC)c1C(CC(=O)N1CC(C)CC(C)C1)c1ccc2c(c1)OCO2 (stereo not given) -81.7%
COc1cc(O)c(C(CC(=O)N2CC(C)NC(C)C2)c2ccc3c(c2)OCO3)c(OC)c1 (stereo not given) -10.8%
COc1cc(O)c(C(CC(=O)N2CCCCC2)c2ccc3c(c2)OCO3)c(OC)c1 (stereo not given) 5.12%
COCC1CCCN(C(=O)CC(c2ccc3c(c2)OCO3)c2c(O)cc(OC)cc2OC)C1 (stereo not given) -3.63%
CC1CCCN(C(=O)CC(c2ccccc2)c2ccccc2O)C1 (stereo not given) 20.8%
CC1CCCN(C(=O)CC(c2ccc3c(c2)OCO3)c2cc(C(C)C)ccc2O)C1 (stereo not given) 17.7%
